Sampled rows, rich in hits. Any-hit rate of the full collection: about 3.2%.
PriA SSB inh: inhibitors of Klebsiella pneumoniae PriA binding to SSB C-terminal tail; AlphaScreen SSBct-PriA binding, biotinylated peptide; inhibition, % at 33 µM; actives 0.6% (n = 430,000); AID 1272365; in the data active means inhibition mostly above about 37%, no sharp cut-off; inactive means mostly below about 20%;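 further: plate controls were negative control peptide for no effect and reference peptide for full effect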
Mtb FBA inh: Mtb fructose-bisphosphate aldolase inhibition; P9WQA3; purified M. tuberculosis FBA, fluorescence read-out; inhibition, % at 1 µM; actives 2.3% (n = 360,000); AID 588726;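 further: 0% = vehicle and 100% = reference inhibitor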
Target sequence (P9WQA3 whole entry, looked up): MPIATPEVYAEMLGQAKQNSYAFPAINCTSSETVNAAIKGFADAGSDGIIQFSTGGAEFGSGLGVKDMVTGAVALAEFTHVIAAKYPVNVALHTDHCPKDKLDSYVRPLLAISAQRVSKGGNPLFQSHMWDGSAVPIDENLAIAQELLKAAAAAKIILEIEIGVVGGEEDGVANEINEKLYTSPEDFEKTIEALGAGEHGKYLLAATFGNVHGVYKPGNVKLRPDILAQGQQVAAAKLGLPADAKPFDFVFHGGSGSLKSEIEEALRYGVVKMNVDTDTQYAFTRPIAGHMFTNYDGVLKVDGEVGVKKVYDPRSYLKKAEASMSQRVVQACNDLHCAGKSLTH
GDH-TPI counter-1: counter-screen for M. tuberculosis FBA inhibitors: GDH-TPI coupled enzymes. GDH-TPI coupled enzyme counterscreen, NADH absorbance. inhibition, % at 4.8 µM. actives 1.2% (n = 360,000); in the data active means inhibition above about 30%;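 further: 0% = DMSO wells and 100% = wells lacking the enzyme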
Rv3671c protease: Rv3671c (M. tuberculosis) protease inhibition | inhibition, % at 5.96 µM | actives 0.048% (n = 320,000) | AID 2606; in the data active means inhibition above about 38%;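 further: extracellular domain of Rv3671c used as enzyme; 0% = enzyme with DMSO and 100% = no enzyme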
Mtb UGM inh: Mtb UDP-galactopyranose mutase inhibition | P9WIQ1 | purified UGM, fluorescence polarization probe displacement | inhibition, % at 10 µM | actives 0.06% (n = 320,000); in the data active means inhibition above about 10%, passing the limit was not always enough; inconclusive means no clear call, values can overlap the other calls
Mtb betalactam: beta-lactam sensitization of Mtb H37Rv; actives 0.27% (n = 330,000); inhibition, % at 25 µM; M. tuberculosis H37Rv growth with meropenem, percent inhibition; call rule not given here;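 further: growth measured after seven days incubation then overnight dye step; 0% = bacteria only wells and 100% = bacteria with antibiotic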
Mtb FBA confirm: Mtb FBA inhibition, confirmed | purified M. tuberculosis FBA, fluorescence read-out | inhibition, % at 1 µM | shares compounds with Mtb FBA inh | AID 651616 | actives 78% (n = 5,600);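 further: 0% = vehicle wells and 100% = reference inhibitor wells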
GDH-TPI counter-2: inhibits GDH-TPI coupling enzymes, flagging Mtb FBA hits. GDH-TPI coupled enzyme counterscreen, fluorescence. shares compounds with Mtb FBA inh. inhibition, % at 1 µM. actives 81% (n = 5,600); in the data active means inhibition above about 10%
GDH-TPI dose: counter-screen for M. tuberculosis FBA inhibitors: GDH-TPI dose response; AID 652145; IC50, µM; actives 79% (n = 170); shares compounds with Mtb FBA inh; GDH-TPI coupled enzyme assay, fluorescence, artifact counterscreen; call rule not given here
Numbers without * were called inactive; u = inconclusive; x = no result given; + = active, no number. Unless noted, no stated cut-off is given here; in the data, active means inhibition above about 27%; inactive means the rest.

SMILES	PriA SSB inh	Mtb FBA inh	GDH-TPI counter-1	Rv3671c protease	Mtb UGM inh	Mtb betalactam	Mtb FBA confirm	GDH-TPI counter-2	others
COC(=O)c1c(NC(=O)C2C3CCC(O3)C2C(=O)O)sc2c1CCCCCC2 (stereo not drawn)	1	61*	6	-12	2	-3	95*	78*
Cc1cc2c(NC(=O)Nc3ccccc3)cccc2nn1	-13	-1	-3	-1	1	-1	x	x
c1ccc(CN(Cc2ccccc2)c2nc(N(Cc3ccccc3)Cc3ccccc3)nc(N(Cc3ccccc3)Cc3ccccc3)n2)cc1	-5	x	x	x	x	x	x	x
COC(=O)c1ccc(-c2nc3ccc(C)cc3o2)cc1	-20	32*	10	1	0	-13	147*	124*
CC(C)c1nc(N2CCN(C(=O)c3ccco3)CC2)c(C#N)c2c1COC(C)(C)C2	3	37*	5	-1	1	5	+	+
S=c1[nH]nc(-c2cccs2)n1Cc1ccccc1	-1	28*	-1	4	1	2	86*	59*
CS(=O)(=O)c1ccccc1-c1nnc(NC(=O)COc2ccccc2)o1	7	x	x	x	x	x	x	x
COc1ccccc1CC(=O)Nc1ccc2c(C)cc(=O)oc2c1	-10	37*	22	-6	-1	4	101*	82*
CC1Nc2ccccc2C(=O)N1NS(C)(=O)=O (stereo not drawn)	-7	50*	10	6	2	2	74*	61*
O=C(NCCO)c1cccc(-c2cccc3nncn23)c1	x	75*	7	x	x	x	72*	42*
COCCSc1nc(N)c2c3c(sc2n1)CN(C)CC3	-13	52*	19	0	3	-5	70*	48*
COc1ccc(C=NNC(=O)c2ccc(C)nc2)cc1O	-6	x	x	x	x	x	x	x
C=CCOc1c(Br)cc(C2C3=C(CCCC3=O)N(C)C3=C2C(=O)CCC3)cc1OCC	-25	58*	14	-17	2	5	58*	41*
CCOc1ccc(OCc2ccc(C(=O)O)o2)cc1	-6	3	-10	2	-2	-3	x	x
Cc1ccc2nc(-c3ccccn3)oc2c1	-1	103*	17	8	-2	-6	42*	30*
O=C(CCSc1ccccc1)N1CC(n2cc(-c3ccccc3)nn2)C1	-10	x	x	x	x	x	x	x
COc1ccc(-c2c(-c3ccccc3)n(C)c3ccccc23)cc1	2	41*	7	2	0	0	6	-1
COc1ccc(C)cc1NC(=O)C(=O)NCC[C@H](O)c1cccs1	-3	x	x	x	x	x	x	x
Cc1cc(C)nc(NN=Cc2cc(C)n(CC(F)(F)F)c2C)n1	9	x	x	x	x	x	x	x
CC1=CC2=NC(=O)CC(C)(C(=O)N(CC(=O)NC3CCCC3)Cc3ccccc3)N2C=C1 (stereo not drawn)	1	69*	8	-1	-1	-4	9	4
CCCn1c(SCC(=O)Nc2c(C)cccc2CC)nnc1C(C)C	-17	39*	4	1	-1	-8	118*	111*
O=C(NCCc1ccc(Cl)cc1Cl)C1=CC=CN2CCS(=O)(=O)N=C12	-7	27*	8	-3	-1	-3	178*	129*
O=C(c1ccc2ncsc2c1)N1CCN(C[C@H](O)c2cccs2)CC1	-2	x	x	x	x	x	x	x
Cc1nc2c(ccc3nc(NC(=O)c4cccc(C(F)(F)F)c4)sc32)s1	-25	x	x	x	x	x	x	x
COC(=O)c1ccc(C(=O)OC)c(NC(=O)C2CC2)c1	-12	6	10	4	1	3	x	x
SMILES	PriA SSB inh	Mtb FBA inh	GDH-TPI counter-1	Rv3671c protease	Mtb UGM inh	Mtb betalactam	Mtb FBA confirm	GDH-TPI counter-2	others
CCC(C)Sc1ccc(-c2nc3cnccn3c2NC2CCCCC2)cc1 (stereo not drawn)	-23	29*	12	-4	3	100	67*	57*
Cc1cc2ncn(/N=C/c3ccc([N+](=O)[O-])s3)c2cc1C	x	-1	13	7	-8	100	x	x
COc1ccc(CC(=O)NCCc2ccc(N(C)C)cc2)cc1OC	4	x	x	x	x	x	x	x
CC1=C(C(=O)Nc2ccccc2C(=O)NC2CCC(C)CC2)SCCO1 (stereo not drawn)	5	37*	-4	-2	-2	-4	20	17*
N#Cc1c(N2CCOCC2)nc(-c2ccco2)c2c1CCCC2	-16	37*	16	-8	0	3	93*	71*
CCCOc1ccc(CNC(=O)c2ccc3c(c2)N(CC)CCS3)cc1	-3	75*	1	17	3	-6	157*	99*
CCOC(=O)C1CCN(C(=O)COc2ccc3c(C)cc(=O)oc3c2)CC1	2	35*	5	2	0	-5	148*	136*
COc1ccc(N2CCCS2(=O)=O)cc1NS(=O)(=O)c1ccc2c(c1)OCCO2	-10	x	x	x	x	x	x	x
C=CCn1c(N)c(C(=O)Nc2ccccc2OC)sc1=S	-3	-4	-1	-4	0	16	x	x
O=C1NCCN1CCN1C(=O)c2ccccc2NC1c1ccccc1 (stereo not drawn)	-17	72*	4	1	-2	-1	108*	91*
Cc1c(C(=O)Nc2ccc(Cl)cc2)c2ccccn2c1CCc1ccncc1	1	32*	8	-6	-2	6	12	1	GDH-TPI dose=0.97*
O=c1[nH]c(NCCO)c(N=Cc2ccccc2)c(=O)[nH]1	-17	85*	0	-5	0	0	108*	94*
C=CCN1C(=O)C(C)(C)COc2ccc(NC(=O)c3ccc(C(F)(F)F)cc3)cc21	14	x	x	x	x	x	x	x
O=C(O)c1ccccc1-c1ccccc1C(=O)Nc1ccc2c(c1)C(=O)c1ccccc1-2	1	-3	-3	x	x	x	x	x
Cn1cnc(S(=O)(=O)NCCn2nc(-c3ccccn3)c3c2CCCC3)c1	-6	x	x	x	x	x	x	x
CCOC(=O)C1=CN(Cc2ccc(OC)cc2)C=C(C(=O)OCC)C1c1cccs1	-32	32*	5	-1	0	5	151*	136*

Source: PubChem BioAssay (several laboratories)
